According to the supplement of paper PMC4166925:
± gives the standard deviation of the averaged measurements. The full ranking holds about 33,000 sequences; the median of “E-score (dimensionless, -0.5 to 0.5)” is about -0.046, and the highest 2% start at about 0.36. The sample as a whole holds a higher share of the highest values than the screen did.

tested on: T1, SpTbr T-box DNA-binding domain (GST fusion); assay: PBM E-score of 8-mer (E-score (dimensionless, -0.5 to 0.5)); Tbr is Tbrain of the sea star Patiria miniata (Pm) or the sea urchin Strongylocentrotus purpuratus (Sp); higher = stronger binding preference; conditions: the construct has about 5 more residues each side
T1 sequence: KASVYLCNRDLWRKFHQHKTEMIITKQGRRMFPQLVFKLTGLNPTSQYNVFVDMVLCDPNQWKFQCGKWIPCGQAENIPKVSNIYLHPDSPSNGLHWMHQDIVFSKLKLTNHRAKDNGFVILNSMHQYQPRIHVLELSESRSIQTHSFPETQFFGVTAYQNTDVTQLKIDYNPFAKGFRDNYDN
Procedure: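 Universal protein-binding microarray (Agilent AMADID 016060, 60-bp probes with a 35-bp variable region) incubated with 200 nM GST-fused Strongylocentrotus purpuratus Tbr T-box DNA-binding domain (residues 362-554) in PBS pH 7.5. Scored for every ungapped 8-mer (given with its reverse complement) as E-score (range -0.5 to 0.5; >0.45 counts as bound) and Z-score of median probe intensity. Two replicate arrays (datasets 1 and 2).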
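Further: protein at 200 nM in PBS on universal double-stranded arrays.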

Sequence	PBM E-score of 8-mer
GATTTCAC	0.332 ± 0.023
AAGTGACG	0.4 ± 0.0071
CAGACCCA	-0.0355 ± 0.018
ACGGTGTG	0.3578 ± 0.0014
ATTGCGAA	0.284 ± 0.041
GAGGTGTA	0.418 ± 0.014
GTCAAGCA	0.0528 ± 0.058
ACACCTAG	0.444 ± 0.0087
ATGTCACC	0.323 ± 0.0098
CCGTGCCC	-0.244 ± 0.013
GGTCGATA	0.0927 ± 0.012
ATTGTGAG	0.25 ± 0.035
CGACACCA	0.387 ± 0.014
AGTTGCTA	0.239 ± 0.042
AGAGTGTA	0.0671 ± 0.0042
ACGCTTAA	0.11 ± 0.0092
TGGGCGAA	-0.169 ± 0.019
ATTGACAG	0.102 ± 0.07
GGCACCCA	0.173 ± 0.021
TACACATA	0.168 ± 0.022
CAACAAGG	0.0674 ± 0.0062
GGTTCATA	-0.0395 ± 0.039
GTCGCAAA	0.0958 ± 0.038
TAAAGAAA	-0.13 ± 0.11
ACACCTTC	0.4746 ± 0.0017
CGAGTAGC	0.0635 ± 0.0055

Sequence	PBM E-score of 8-mer
AGTCCTTG	-0.0449 ± 0.074
CACCTTGA	0.367 ± 0.042
ATATTGGC	0.12 ± 0.019
ATCGCACC	0.47 ± 0.006
ATCACTTA	0.0863 ± 0.053
AGACCTAT	-0.142 ± 0.047
AAGACCTC	0.00991 ± 0.032
ACCACCTC	0.343 ± 0.046
AACACCGT	0.243 ± 0.091
CGACCTGC	0.177 ± 0.026
CGGGGTGC	0.233 ± 0.02
AGCGCGAG	0.306 ± 0.017
AGTGTTCC	0.0182 ± 0.013
GGTGACAC	0.4606 ± 0.0026
GACGTGAC	0.235 ± 0.032
ATGTGTCA	0.4671 ± 0.00078
GGGCGAAC	-0.0364 ± 0.016
GAGTCGAC	0.107 ± 0.061
ACCAACGA	0.102 ± 0.0046
GTCACAAC	0.293 ± 0.0073
CGACCCAC	0.00361 ± 0.024
AAGGCGTG	0.392 ± 0.037
ATCTCCAC	0.0376 ± 0.0077
AAGGTGGG	0.242 ± 0.042
GGTGGCAC	0.3544 ± 0.0029
CCAGTATC	-0.199 ± 0.063

Sequence	PBM E-score of 8-mer
CTTGACAA	0.323 ± 0.011
AAACATTC	-0.0068 ± 0.0056
ACTAAGCC	-0.223 ± 0.02
ATCACACA	0.425 ± 0.017
CTGTTGGA	0.0702 ± 0.044
GGACCTCC	-0.327 ± 0.017
AGCACCCC	0.27 ± 0.036
AATTGGGA	-0.0875 ± 0.07
CCGCAAGG	-0.0599 ± 0.044
GTGCGAAC	0.4783 ± 0.00073
AACACCCT	0.4 ± 0.0049
GAGTGTGC	0.296 ± 0.015
GGCGAACC	-0.141 ± 0.05
AGGGACGA	0.053 ± 0.072
CGTGCCTA	-0.0792 ± 0.002
AGTGTGGC	0.33 ± 0.014
AGCCTACC	-0.245 ± 0.012
ACTGAGGA	-0.0611 ± 0.02
CAACCCTG	0.014 ± 0.024
TCACCCGA	0.0108 ± 0.15
CAGGTGGC	0.323 ± 0.0069
GAGTATGA	-0.047 ± 0.066
GGCGTGAA	0.473 ± 0.0057
AAACACCA	0.238 ± 0.027
CCCATCGA	-0.2033 ± 0.0016
CTGTCAAA	0.249 ± 0.057

Sequence	PBM E-score of 8-mer
GTCGCCCA	0.198 ± 0.0069
GCTTGACA	0.258 ± 0.034
AATGGCTG	-0.183 ± 0.012
CCGATCAA	0.0887 ± 0.014
AAAAGGTC	-0.00656 ± 0.018
ACTTGAGG	-0.00245 ± 0.078
ACCTGTGA	0.3985 ± 0.0028
AGTGTGAC	0.445 ± 0.011
CACACATC	0.4 ± 0.013
CGGGTGCC	0.18 ± 0.0043
CGGCCCTC	-0.119 ± 0.093
CAACGGTC	0.11 ± 0.036
CCTCACAC	0.4723 ± 0.0005
ACCTGTCG	0.37 ± 0.011
CACGCCTC	0.395 ± 0.032
AGTTACTG	-0.0684 ± 0.048
GCACACAC	0.294 ± 0.035
GAGTGAGA	0.346 ± 0.023
CACAACAG	0.198 ± 0.0064
ACAAGTGT	0.381 ± 0.019
GGGGTAAC	-0.0298 ± 0.022
GACACCTA	0.4778 ± 0.0018
ATGACAAA	-0.0554 ± 0.028
TACTCACA	0.371 ± 0.0028
GAGTGCGC	-0.0493 ± 0.043
GCGCGATA	0.288 ± 0.014

Sequence	PBM E-score of 8-mer
TAAGAACA	-0.0304 ± 0.082
CTGTGGGA	0.105 ± 0.057
AGGTGCTC	0.012 ± 0.081
TGTGTGAA	0.4829 ± 0.004
CCACTTCA	0.108 ± 0.019
GAAGTGTC	0.42864 ± 0.00011
ACACCTAA	0.4637 ± 0.0015
GGTTCGGA	-0.2634 ± 0.0013
ACTAACAC	0.402 ± 0.0071
CGAGAGTA	0.0304 ± 0.018
AGAGTGTG	0.375 ± 0.022
TAACTACA	0.0924 ± 0.085
AATCGCGA	0.3847 ± 0.00013
GGCGCGCA	0.153 ± 0.047
ATCACGCC	0.403 ± 0.0051
ACTGTGAA	0.413 ± 0.0064
CAAAGGTG	0.3923 ± 0.00076
CATAACAA	0.00154 ± 0.064
GCACTCCC	0.128 ± 0.051
CCGATAAA	-0.0119 ± 0.097
ACGCTCAG	0.0449 ± 0.0089
ATGCATCA	0.0819 ± 0.023
CCTTTGAG	-0.17 ± 0.018
CTTACACA	0.276 ± 0.035
TATTCTCA	0.264 ± 0.061
CGCTCACA	0.263 ± 0.015

Sequence	PBM E-score of 8-mer
GAGCAAGA	-0.187 ± 0.011
AAAGAGAG	-0.0256 ± 0.025
CCACCTAG	0.183 ± 0.046
AGGTGATC	0.116 ± 0.085
CGCACCCA	0.372 ± 0.029
GCCGCGAA	0.343 ± 0.0045
AGATTCCG	-0.0246 ± 0.022
ACGCCACT	0.285 ± 0.013
CTCACCAC	0.218 ± 0.037
CGTGACGC	0.192 ± 0.033
ACGTGTGA	0.4797 ± 0.0017
ACTAGGTC	-0.14 ± 0.024
CTCGTCAA	0.201 ± 0.0083
TACAGCGA	-0.193 ± 0.038
CTTAGCAA	0.0388 ± 0.079
ACGGTGAC	0.284 ± 0.0089
AGCGTCAC	0.3328 ± 0.0021
GACCTCGA	-0.0589 ± 0.014
AGCCACAC	0.311 ± 0.049
GGCGGCCA	-0.156 ± 0.03
ATGTGCCG	0.175 ± 0.032
GAGTGTAA	0.235 ± 0.04
ACTGTCAA	0.183 ± 0.035
GATGCCTA	-0.279 ± 0.11
CACAGCAG	-0.0256 ± 0.044
GGTAGGCA	-0.079 ± 0.028

Sequence	PBM E-score of 8-mer
AGACACCG	0.0814 ± 0.026
ACTTGTAC	-0.109 ± 0.04
CCAAATAA	-0.267 ± 0.079
AGATTTCA	-0.0179 ± 0.064
GGTCGCAA	0.208 ± 0.029
TAGCGCGA	0.3785 ± 0.0014
CAACACGC	0.203 ± 0.0098
ATACTTGC	0.0754 ± 0.026
GCACGCGA	0.186 ± 0.025
ATTTCGCA	0.335 ± 0.025
GGCGTCAA	0.412 ± 0.018
GGAGCTGA	-0.203 ± 0.042
ATCACCGC	-0.0213 ± 0.03
AAGTGCGC	0.194 ± 0.018
ATCAGATA	-0.0339 ± 0.043
AACAAGTG	0.298 ± 0.035
ACAACGAT	-0.00065 ± 0.016
GTTGTCAA	0.3671 ± 0.0033
ACTGTGAG	0.269 ± 0.031
CGCATAGA	-0.0202 ± 0.12
CGGACAAA	-0.0576 ± 0.039
GATCACAA	0.251 ± 0.0097
